Experimental data published in PubChem BioAssay (NCATS).
Inconclusive results are not listed. The source made the active and inactive calls. Unless noted, calls come from the whole dose curve; as a rule, active = well fitted curve in the direction sought with a large enough effect; inconclusive = small, poorly fitted or top-dose-only effect, or another doubt; inactive = no such curve, though single readings can be large; an effect the other way counts as inactive or inconclusive.

Assays:
[1] = qHTS for compounds that reverse cellular toxicity of Amyloid beta (A-beta) peptide in yeast: LOPAC Validation Assay (AID 720559);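 note: plate controls were DMSO for no effect and equimolar ferric chloride plus clioquinol rescue for full effect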
Procedure, shortened: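 Yeast cells expressing toxic A-beta were combined with pinned compounds in growth medium and incubated 48 hr at 30 C. Growth was read as absorbance at 600 nm and normalized to DMSO and to an equimolar FeCl3/clioquinol positive control.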

[2] = qHTS for Activators of Parkin Expression: LOPAC Validation Assay (FLuc Reporter) (AID 720573;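 note: 0% = DMSO and 100% = positive control compounds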)
Procedure, shortened: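 Neuronal cell line stably carrying FLuc/NLuc coincidence reporter under Parkin promoter; cells plated 24 h, then compounds added in 7-point dose response for 24 h at 37 C. FLuc luminescence read; normalized to DMSO and positive control (100%).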

[3] = target: T1, Hexokinase-4 (Homo sapiens) + Glucokinase regulatory protein (Homo sapiens) (UniProt P35557+Q14397); experiment: qHTS assay for inhibitors of recombinant human GCK-GKRP interaction: Diaphorase-coupled assay (AID 743205)
T1 sequence (P35557 whole entry, looked up): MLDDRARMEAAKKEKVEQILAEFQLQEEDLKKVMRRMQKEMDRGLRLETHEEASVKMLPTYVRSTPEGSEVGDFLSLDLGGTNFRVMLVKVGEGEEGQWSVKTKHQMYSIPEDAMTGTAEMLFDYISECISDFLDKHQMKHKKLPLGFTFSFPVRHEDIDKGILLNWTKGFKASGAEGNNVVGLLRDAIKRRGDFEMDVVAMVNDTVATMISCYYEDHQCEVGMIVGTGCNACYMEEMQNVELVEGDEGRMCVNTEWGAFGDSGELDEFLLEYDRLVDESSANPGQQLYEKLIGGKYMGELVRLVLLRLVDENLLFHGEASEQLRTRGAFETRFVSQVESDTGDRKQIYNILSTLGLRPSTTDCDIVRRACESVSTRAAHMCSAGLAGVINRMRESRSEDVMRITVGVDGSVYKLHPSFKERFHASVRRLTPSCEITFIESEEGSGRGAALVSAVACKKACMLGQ
T1 sequence (Q14397 whole entry, looked up): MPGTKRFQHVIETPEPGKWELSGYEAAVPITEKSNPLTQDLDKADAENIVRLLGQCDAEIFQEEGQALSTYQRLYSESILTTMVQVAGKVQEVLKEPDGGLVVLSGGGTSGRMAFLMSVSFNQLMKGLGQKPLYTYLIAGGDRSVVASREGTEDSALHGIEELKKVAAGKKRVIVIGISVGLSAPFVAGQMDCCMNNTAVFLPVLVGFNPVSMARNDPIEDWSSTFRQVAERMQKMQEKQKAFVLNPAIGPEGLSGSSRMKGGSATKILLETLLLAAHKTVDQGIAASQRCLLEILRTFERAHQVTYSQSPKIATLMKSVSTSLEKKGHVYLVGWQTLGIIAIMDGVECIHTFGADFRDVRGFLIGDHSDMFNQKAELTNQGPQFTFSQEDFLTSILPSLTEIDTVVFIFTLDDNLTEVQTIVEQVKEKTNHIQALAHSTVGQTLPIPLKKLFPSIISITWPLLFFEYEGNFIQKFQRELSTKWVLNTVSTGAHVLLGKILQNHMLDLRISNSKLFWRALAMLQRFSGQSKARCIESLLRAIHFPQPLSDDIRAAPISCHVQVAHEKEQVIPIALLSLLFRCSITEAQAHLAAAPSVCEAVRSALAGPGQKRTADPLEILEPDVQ
Procedure, shortened: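 GST-GCK (10 nM) with FLAG-GKRP (10 nM), 5 mM glucose and 0.4 mM ATP in pH 7.6 Hepes; compounds preincubated 20 min with substrate. G6PDH/diaphorase coupling converts resazurin to resorufin, read kinetically (ex 525/em 590 nm) for 30 min.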

[4] = target: T1, Hexokinase-4 (Homo sapiens) + Glucokinase regulatory protein (Homo sapiens); experiment: qHTS assay for inhibitors of recombinant human GCK-GKRP interaction: HTRF assay (AID 743207);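 note: 0% = DMSO with GCK present and -100% = DMSO wells lacking GCK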
Procedure, shortened: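 GST-GCK and FLAG-GKRP (5 nM each) were combined with 2 uM S6P in pH 7.1 Hepes/MgCl2/KCl/DTT buffer, then compound and anti-FLAG XL665/anti-GST K antibodies were added. After 60 min at room temperature, HTRF 665/615 nm emission was read.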

[5] = target: T1, Hexokinase-4 (Homo sapiens) + Glucokinase regulatory protein (Homo sapiens); experiment: qHTS assay for inhibitors of recombinant human GCK-GKRP interaction: ADP-Glo assay (AID 743206);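 note: plate controls were DMSO plus enzyme for no effect and no enzyme for full effect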
Procedure, shortened: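 Pin-transferred compounds meet a 15 nM GST-GCK/15 nM FLAG-GKRP/2 uM S6P mix (dispense concentrations). ATP is then added to 0.4 mM final with 5 mM glucose, and the reaction runs 60 min at room temperature. ADP is quantified luminescently.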

[6] = target: Arylsulfatase A (Homo sapiens) (UniProt P15289); experiment: qHTS screen for enhancers of Arylsulfatase A (ASA1): LOPAC Validation Assay (AID 720538); details: outcome: dose series up to 57.5 µM
Chain of Arylsulfatase A (Homo sapiens) (P15289 whole entry, looked up): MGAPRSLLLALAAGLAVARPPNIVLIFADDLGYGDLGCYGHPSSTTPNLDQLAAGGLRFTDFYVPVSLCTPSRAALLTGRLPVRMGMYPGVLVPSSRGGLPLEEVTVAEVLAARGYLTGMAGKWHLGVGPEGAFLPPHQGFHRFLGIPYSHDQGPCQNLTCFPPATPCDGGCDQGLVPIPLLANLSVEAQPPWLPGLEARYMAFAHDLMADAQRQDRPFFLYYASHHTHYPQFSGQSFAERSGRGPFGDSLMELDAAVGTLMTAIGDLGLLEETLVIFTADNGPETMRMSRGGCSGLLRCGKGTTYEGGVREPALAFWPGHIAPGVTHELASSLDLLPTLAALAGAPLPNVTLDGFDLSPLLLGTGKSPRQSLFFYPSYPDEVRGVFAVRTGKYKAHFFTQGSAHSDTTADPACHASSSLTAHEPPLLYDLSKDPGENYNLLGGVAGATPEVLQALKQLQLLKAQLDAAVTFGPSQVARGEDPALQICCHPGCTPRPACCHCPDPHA
Procedure, shortened: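 SV40-transformed skin fibroblasts from an MLD patient (ASA-I179S) were treated with compounds for 48h at 37 degree C, then lysed with 0.5mM pNCS final substrate for 14h at room temperature; NaOH stop, fluorescence read (Ex=525 nm; Em=598 nm).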

[7] = qHTS for Activators of Parkin Expression: LOPAC Validation Assay (NLuc Reporter) (AID 720572;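 note: 0% = DMSO and 100% = positive control compound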)
Procedure, shortened: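 Cells harboring the Parkin-promoter coincidence reporter were treated for 24 h at seven concentrations. NLuc output was measured sequentially after the FLuc channel and scaled between DMSO and positive control values.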

[8] = qHTS assay for small molecule agonists of the antioxidant response element (ARE) signaling pathway measured by Nrf2-dependant transcriptional activity (AID 720636; active = well fitted curve in the direction sought with a large enough effect in the repeat runs; an effect the other way counts as inactive or inconclusive; note: % of control where 0% means no effect)
Procedure, shortened: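 ARE-luc HepG2 cells carrying an Nrf2-responsive luciferase reporter were plated in medium with 1% dialyzed FBS, left 6 hr at 37 C to attach, then exposed to compound for 16 hr. Luciferase luminescence was read after ONE-Glo addition.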

[9] = qHTS assay for small molecule agonists of the antioxidant response element (ARE) signaling pathway measured by Nrf2-dependant transcriptional activity - cell viability counter screen (AID 720653; active = well fitted curve in the direction sought with a large enough effect in the repeat runs; an effect the other way counts as inactive or inconclusive; note: % is set by controls: 0 for no effect and ±100 for the full control effect); details: ARE-bla HepG2 viability, CellTiter-Glo ATP luminescence, 16 h; max response: active compounds read low
Procedure, shortened: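 ARE-bla HepG2 cells (2,000/well) rested 5 hrs at 37C/5% CO2, then exposed to compounds in DMSO for 16 hrs. Viability was read in the same wells as intracellular ATP by luminescence, 30 min at room temperature after reagent addition.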

CN[C@@H]1C[C@@H](c2ccc(Cl)c(Cl)c2)c2ccccc21
inactive: outcome [1] | outcome [2] | outcome [3] | outcome [4]

c1ccc(C2(c3ccccc3)CC2C2=NCCN2)cc1 (stereo not drawn)
inactive: outcome [1] | outcome [2] | outcome [3] | outcome [5] | outcome [4]

CC[C@@]1(O)C(=O)OCc2c1cc1n(c2=O)Cc2cc3ccccc3nc2-1
inactive: outcome [1] | outcome [2] | outcome [3] | outcome [5] | outcome [4]

c1ccc(CCCN2CCN(CCOC(c3ccccc3)c3ccccc3)CC2)cc1
inactive: outcome [1] | outcome [2] | outcome [3] | outcome [5] | outcome [4]

COc1cc(C(O)CN)ccc1O (stereo not drawn)
inactive: outcome [6] | outcome [1] | outcome [2] | outcome [3] | outcome [4]

O=C1CCCN1CC#CCN1CCCC1
inactive: outcome [1] | outcome [2] | outcome [3] | outcome [4]

NC1CC1c1ccccc1 (stereo not drawn)
inactive: outcome [1] | outcome [7] | outcome [2] | outcome [3] | outcome [4]

C/C=C(/C)C(=O)O[C@H]1C(C)=C2[C@H]([C@@H]1OC(=O)CCCCCCC)[C@@](C)(OC(C)=O)C[C@H](OC(=O)CCC)[C@@]1(O)[C@H]2OC(=O)[C@@]1(C)O
inactive: outcome [1] | outcome [2] | outcome [3] | outcome [5] | outcome [4]

Cn1cnc(CCN)c1
inactive: outcome [1] | outcome [2] | outcome [3] | outcome [4]

CC(C)Oc1cccnc1N(C)C1CCN(Cc2ccccc2)CC1
inactive: outcome [1] | outcome [7] | outcome [2] | outcome [3] | outcome [4]

CCCN1CCO[C@@H]2c3cc(O)ccc3OC[C@H]21
inactive: outcome [1] | outcome [7] | outcome [2] | outcome [3] | outcome [4]

NCCc1c[nH]c2ccccc12
inactive: outcome [1] | outcome [7] | outcome [2] | outcome [3] | outcome [5] | outcome [4]

NC(=O)CN1CC(O)CC1=O (stereo not drawn)
inactive: outcome [1] | outcome [2] | outcome [3] | outcome [5] | outcome [4]

NC(CCP(=O)(O)O)C(=O)O (stereo not drawn)
inactive: outcome [6] | outcome [1] | outcome [7] | outcome [2] | outcome [3] | outcome [4]

COc1ccc2c(c[n+](C)c3c4cc5c(cc4ccc23)OCO5)c1OC
inactive: outcome [1] | outcome [2] | outcome [3] | outcome [5] | outcome [4]

O=C(N[C@H]1CN2CCC1CC2)c1ccc(Cl)cc1
inactive: outcome [1] | outcome [7] | outcome [2] | outcome [3] | outcome [4]

CC(C)NC(C)Cc1ccc(I)cc1 (stereo not drawn)
inactive: outcome [6] inactive; inhibitor; fitted 0.3013 uM | outcome [1] | outcome [2] | outcome [3] | outcome [5] | outcome [4]

CCCN(CCC)[C@@H]1CCc2ccc(O)cc2C1
inactive: outcome [1] | outcome [7] | outcome [2] | outcome [3] | outcome [4]

Clc1cnc(Oc2ccc(Oc3ncc(Cl)cc3Cl)cc2)c(Cl)c1
inactive: outcome [1] | outcome [2] | Potency [8] | max response [9] -6.15% | outcome [3] | outcome [5] | outcome [4]

CC(=O)NCCc1c[nH]c2ccccc12
inactive: outcome [1] | outcome [2] | outcome [3] | outcome [4]

CCCN(CCC)C1CCc2ccc(O)cc2C1 (stereo not drawn)
inactive: outcome [1] | outcome [2] | outcome [3] | outcome [5] | outcome [4]

O=C(O)CC[N+](=O)[O-]
inactive: outcome [1] | outcome [2] | outcome [3] | outcome [4]

C#CCOC(=O)C1=CCCN(C)C1
inactive: outcome [1] | outcome [7] | outcome [2] | outcome [3] | outcome [4]

Oc1ccc2c3c1O[C@H]1c4[nH]c5c(c4C[C@@]4(O)[C@@H](C2)N(CC2CC2)CC[C@]314)C[C@@]1(O)[C@H]2Cc3ccc(O)c4c3[C@@]1(CCN2CC1CC1)[C@H]5O4
inactive: outcome [6] | outcome [1] | outcome [2] | outcome [3] | outcome [4]

O=C(Cc1ccc(Cl)c(Cl)c1)N1CCCCC1CN1CCCC1 (stereo not drawn)
inactive: outcome [6] | outcome [1] | outcome [7] | outcome [2] | outcome [3] | outcome [4]

CC[C@@H](C(N)=O)N1CCCC1=O
inactive: outcome [1] | outcome [2] | outcome [3] | outcome [5] | outcome [4]

C[C@@H](N)Cc1cnc[nH]1
inactive: outcome [1] | outcome [2] | outcome [3] | outcome [4]

Cc1c(C(=O)c2cccc3ccccc23)c2cccc3c2n1[C@H](CN1CCOCC1)CO3
inactive: outcome [1] | outcome [2] | outcome [3]

CN1C2CCC1CC(OC(=O)c1cc(Cl)cc(Cl)c1)C2 (stereo not drawn)
inactive: outcome [1] | outcome [2] | outcome [3] | outcome [4]

CCCCc1ccc(C(=O)O)nc1
inactive: outcome [1] | outcome [7] | outcome [2] | outcome [3] | outcome [5] | outcome [4]

CNCCc1ccc(O)c(O)c1
inactive: outcome [1] | outcome [2] | outcome [3] | outcome [5] | outcome [4]
